Shown are actives, neighbours in structure and some others; about 3.5% of the full set was active somewhere.
M1 antag: human M1 muscarinic receptor antagonists, primary screen, CHO-K1 cells, Fluo-8 calcium fluorescence, 1536-well; CHO-K1 hM1, ACh EC80 antagonist; Muscarinic acetylcholine receptor M1 (Homo sapiens), P11229; inhibition, % at 3 µM; 1.3% of 360,000 active;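 active means percent inhibition above its own plate's cutoff, namely the mean of that plate's compound wells plus 3 SD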;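 further: peak over basal fluorescence ratio during 140 s after agonist addition; 0% = ACh EC80 plus DMSO and 100% = DMSO alone without agonist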
Target sequence (P11229 whole entry, looked up): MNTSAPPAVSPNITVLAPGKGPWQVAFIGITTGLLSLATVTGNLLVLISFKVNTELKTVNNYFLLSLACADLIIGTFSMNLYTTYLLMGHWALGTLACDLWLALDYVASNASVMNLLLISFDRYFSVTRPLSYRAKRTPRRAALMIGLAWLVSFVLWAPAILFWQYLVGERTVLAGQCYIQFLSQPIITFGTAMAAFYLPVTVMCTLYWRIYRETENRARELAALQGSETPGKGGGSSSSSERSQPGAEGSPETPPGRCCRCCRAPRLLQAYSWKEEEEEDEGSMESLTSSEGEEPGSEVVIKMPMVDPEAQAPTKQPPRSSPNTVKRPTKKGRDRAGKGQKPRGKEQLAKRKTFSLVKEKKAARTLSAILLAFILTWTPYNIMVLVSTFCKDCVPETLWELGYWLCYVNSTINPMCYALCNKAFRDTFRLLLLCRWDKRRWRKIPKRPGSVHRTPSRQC
ATG4B inh: ATG4B protease inhibitors, primary screen, biochemical, fluorescence, uHTS. Cysteine protease ATG4B (Homo sapiens), Q9Y4P1. ATG4B cleavage of LC3-PLA2, NBD-HPC fluorescence, 1 h. inhibition, % at 8.33 µM. 0.51% of 340,000 active; in the data active means inhibition above about 40%
CHRM1 agonist: human M1 muscarinic receptor agonists, primary screen, Fluo-8 calcium fluorescence, CHO-K1 cells, HTS | CHO-K1 hM1, agonist mode; 0% DMSO, 100% acetylcholine EC100 | Muscarinic acetylcholine receptor M1 (Homo sapiens), P11229 | 0.33% of 360,000 active | activation, % at 3 µM;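 active means activation above the run's mean compound activation plus 3 SD, cut at about 16% in these data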;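 further: peak over basal fluorescence ratio within a 140 s kinetic read after compound addition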
SKN-1 inh: suppressors of acrylamide-induced Pgst-4::GFP reporter in worms, primary screen, SKN-1 inhibitor project, whole organism, uHTS, GFP/RFP fluorescence ratio, strain VP596; C. elegans VP596 Pgst-4::GFP/RFP ratio, 24 h; inhibition, % at 21.8 µM; 0.49% of 360,000 active; AID 624304, 2012;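 active means interference check ratio from 0.5 to 1.5 plus GFP to RFP signal ratio inhibition reaching or exceeding a fixed threshold, cut at about 30% in these data, passing the limit was not always enough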
M1 PAM: human M1 muscarinic receptor positive allosteric modulators, primary screen, CHO-K1 cells, Fluo-8 calcium fluorescence, 1536-well | activation, % at 3 µM | 0.088% of 360,000 active | AID 588819, 2011 | CHO-K1 hM1, ACh EC20; 0% = ACh EC20, 100% = maximal ACh | Muscarinic acetylcholine receptor M1 (Homo sapiens), P11229; in the data active means activation above about 19%, passing the limit was not always enough
Myeloid diff 2: induction of myeloid progenitor differentiation, primary screen, cell-based, flow cytometry, MLPCN library; ER-HoxA9 myeloid progenitors, lysozyme-GFP differentiation; calls only at 10 µM; 1% of 360,000 active; AID 624256, 2012;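 active means normalized GFP-positive differentiation at or above the plate's own cutoff, the solvent-only control mean plus 3 SD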;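 further: cells exposed to compound for four days before flow analysis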
The depositor's hits bear a star; i = inactive; / = not tested or not shown; + = active, no number.

SMILES	M1 antag	ATG4B inh	CHRM1 agonist	SKN-1 inh	M1 PAM	Myeloid diff 2
CCOc1cc(/C=C2\CCCC(C(=O)C(F)(F)F)=C2O)ccc1O	-6	11	-6	3	2	i
COC(=O)c1ccc(NC(=S)NC(=O)C2CCC2)cc1	-12	1	-5	-25	7	i
C[N+]1(CCn2ccc3ccccc32)CCCCC1	42*	-6	-16	3	-38	i
O=C(COc1ccc(Br)cc1)N(Cc1nnc(-c2ccccc2Cl)o1)C1CC1	37*	/	-5	33	-23	i
Cc1ccc(-c2csc(Nc3ccccn3)n2)cc1	-7	6	-6	26	0	i
O=[N+]([O-])c1ccc(Oc2ccc(F)cc2)c2ccncc12	-4	4	-4	36*	5	i
COCCN(C(=O)CSc1nnc(-c2cccc(Cl)c2)n1N)c1c(N)n(CC(C)C)c(=O)[nH]c1=O	-14	/	0	33	13	i
O=C(COc1ccc(F)cc1Br)NCC1(N2CCOCC2)CCCCC1	-9	-9	-7	-24	13	i
C[C@@H]1CN([C@@H](C)CO)C(=O)c2cc(C#CC(C)(C)O)cnc2O[C@@H]1CN(C)C(=O)c1ccccc1F	-19	/	-3	2	-1	i
O=c1cc(-c2ccccc2)oc2cc(O)ccc12	-6	-12	-2	-2	0	i
COc1cc(/C=C(\C#N)C(=O)Nc2ccccn2)ccc1O	-5	8	1	7	3	i
Nc1ccc2nc(-c3ccccc3)[nH]c2c1	13	-5	-3	-5	1	+
Clc1ncc(CSc2ccccc2)s1	-19	-4	-2	39*	17	i
COc1ccc(NC(=O)Nc2ccc(N3CCOCC3)c3nonc23)c(OC)c1	-7	-9	-4	44*	6	i
Cc1cc(C(=O)NC(C)C2CC2)c(Cl)cc1Cl (stereo not given)	-9	1	-5	-3	8	i
O=C1NC(=O)N(Cc2ccccc2)C1=O	-9	-3	-3	18	4	+
CCN(CC)CCOC(=O)C(Cc1ccco1)Cc1cccc2ccccc12 (stereo not given)	59*	-6	-5	-2	-25	i
CCCCn1nnnc1NCc1ccc(N2CCCC2)cc1	91*	-3	-6	25	-20	i
O=C(Cc1ccc(Cl)cc1Cl)NC1CCCCCC1	0	-4	-2	5	10	+
CCN1CCN(c2ccc(NC(=O)c3ccccc3F)cc2Cl)CC1	84*	-9	-9	13	-28	i
O=S(=O)(NCc1ccccc1)c1ccc(Br)c2nsnc12	-33	-5	0	10	3	i
c1ccc(CSc2ncnc3ccccc23)cc1	-2	-7	-8	59*	8	i
CC1=N/C(=C\c2ccc(OC(C)C)cc2)C(=O)N1c1ccc(C(=O)O)cc1	10	0	-3	-3	-2	+
COc1ccc(CCC(=O)NC2CCC(C)CC2)cc1 (stereo not given)	4	4	-10	3	0	+
CN1/C(=C/C(=O)CSc2ccccc2C(=O)O)C(C)(C)c2ccccc21	2	0	-6	36*	7	+
SMILES	M1 antag	ATG4B inh	CHRM1 agonist	SKN-1 inh	M1 PAM	Myeloid diff 2
CCC(c1nnnn1-c1ccc2c(c1)OCCO2)N1CCN(Cc2c(F)cccc2Cl)CC1 (stereo not given)	/	/	/	-5	/	i
O=C1CC(NS(=O)(=O)c2cc(F)ccc2F)CN1c1ccc2c(c1)OCCO2 (stereo not given)	-11	4	4	22	15	i
Cc1c(Cc2ccccc2)c(=O)oc2cc(OCC(=O)N3CCC(C(=O)O)CC3)ccc12	-5	-21	0	1	3	i
CC(C)(C)CNC(=O)c1cc2c(Br)ccc(Br)c2nc1N	/	/	/	2	/	i
CCOC(=O)C1CCCN(C(=O)c2c(-c3ccccc3Cl)noc2C)C1 (stereo not given)	-13	-6	2	-19	9	i
Cn1c(N2CCOCC2)c(/C=N/O)c2ccccc21	-5	-2	-5	8	3	i
COc1ccc(C(C)NC(=O)C2CCN(CCCc3ccccc3)CC2)cc1OC (stereo not given)	-10	/	-8	-12	8	i
COc1ccc(C2CC(=O)c3c(O)cc(O)cc3O2)cc1O (stereo not given)	28*	3	-2	20	-18	i
CCCCn1c(N)c(N(CC(C)C)C(=O)COC(=O)Cc2cccc(OC)c2)c(=O)[nH]c1=O	-17	-2	-1	5	15	i
CC(CCCC(C)(C)O)NC(=O)c1ccc2oc(CCc3ccccc3)nc2c1 (stereo not given)	2	2	-2	2	-8	i
CN(C(=O)Cn1c(Cl)nc2c1c(=O)n(C)c(=O)n2C)C1CCS(=O)(=O)C1 (stereo not given)	23*	-5	-2	4	-10	i
CCOC(=O)c1ccccc1NS(=O)(=O)c1ccccc1	-4	3	-5	-3	1	i
N/C(=N\OC(=O)COc1ccc(Cl)cc1Cl)c1ccncc1	2	2	-3	48*	-2	i
CC(C)CC1CCCCC1OC(=O)C[N+]1(C)CCCCC1 (stereo not given)	96*	-6	-14	7	-36	i
